Screening data from PubChem.
Most compounds without a hit are left out; they make up all but 4.6% or so of the library.
ADAM10 inh – inhibits human ADAM10 | 0.62% of 370,000 active | recombinant ADAM10, EDANS/DABCYL FRET peptide cleavage, 3 h | inhibition, % at 7 µM | O14672;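 active = inhibition above a per-campaign cutoff equal to the mean of compounds falling between control-based bounds plus 3 SD, cut at about 20% in these data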
NR3A LBD binder – modulators (binders) of human NR3A ligand-binding domain. Tm shift relative to glycine control, % at 25 µM. NR3A LBD differential scanning fluorimetry, Tm shift; 0% = protein alone, 100% = glycine-bound protein. 2.5% of 340,000 active;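 active = melting temperature shift of at least 10% of the positive control shift, at one fixed dose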
ADAM17 inh – ADAM17 inhibition, QFRET primary screen; P78536; recombinant ADAM17, EDANS/DABCYL FRET peptide cleavage; inhibition, % at 6.95 µM; 0.83% of 370,000 active;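 active = inhibition above the mean of compounds lying between control limits plus 3 SD, set per campaign, cut at about 8.5% in these data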
KLK7 zymogen act – proKLK7 (human) activation, primary screen; 0.9% of 370,000 active; purified proKLK7, EDANS-DABCYL substrate fluorescence; 100% is mature enzyme control, 0% vehicle; P49862; activation, % at 7 µM;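 active = activation above the mean of all tested compounds plus 3 SD, computed per campaign excluding outliers beyond control limits, cut at about 13% in these data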
FAS-TE inh – inhibitors of human fatty acid synthase thioesterase domain; inhibition, % at 15 µM; recombinant FAS-TE, OMFH fluorogenic substrate, fluorescence endpoint; AID 602261; P49327; 0.67% of 360,000 active;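 active = compounds whose normalised, plate-corrected inhibition of enzyme fluorescence in the single-dose primary screen is 50% or more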
Each line names hits and unclear results; the compound was inactive in the other large screens.

O=C(/C=C/c1ccco1)Nc1ccc2nn(-c3ccccc3)nc2c1	NR3A LBD binder 14
COc1ccc(N2CCCN(CC(=O)Nc3ccc(Cl)c(Cl)c3)CC2)cc1	none (no result: NR3A LBD binder, FAS-TE inh)
COC(=O)C1CN(C2CCCC2)CCS(=O)(=O)N1Cc1ccccc1 (centres undefined)	none (no result: NR3A LBD binder, FAS-TE inh)
COc1cccc(/C=N/NC(=O)c2nnn(-c3nonc3N)c2-c2cccs2)c1	none
CN1CCN(CCC(=O)Nc2ccc(F)c(F)c2)CC1	none
COc1ccc(/C=C2\SC(=S)N(CCC(=O)NCCc3ccc(O)cc3)C2=O)cc1	NR3A LBD binder 15
CCOC(=O)CC[C@@]1(C(=O)OCC)C[C@@H](CC(=O)NCc2cccs2)C(=O)N2CCCC=C21	none (no result: NR3A LBD binder, FAS-TE inh)
Cc1cc(Cl)ccc1OCC(=O)OCC(=O)NCCNC(=O)COC(=O)COc1ccc(Cl)cc1C	NR3A LBD binder 12
CC(=O)Nc1ccc(S(=O)(=O)Nc2nc3ccc(C)cc3s2)cc1	none
CC(C)Cc1ccc(C(C)C(=O)OCC(=O)c2c[nH]c3ccccc23)cc1 (centres undefined)	NR3A LBD binder 23
COc1cccc(NC(=O)C2CCCN2C(=O)Nc2cccc3c2OCO3)c1 (centres undefined)	none (no result: NR3A LBD binder, FAS-TE inh)
Cn1ncc2c(Nc3ccc(-c4ccccc4)cc3)ncnc21	none
Cc1cc(=O)oc2c(CN(CC(C)C)CC(C)C)c(O)ccc12	KLK7 zymogen act 34.8 (no result: FAS-TE inh)
Fc1cccc(/C=N/Nc2ccccn2)c1	NR3A LBD binder 13
O=C(OCCN1CCN(C2CN(Cc3cn(Cc4ccccc4Cl)nn3)S(=O)(=O)C2)CC1)c1cccs1 (centres undefined)	none (no result: NR3A LBD binder, FAS-TE inh)
Cc1cccc(NC(=O)C2CCCN(c3nnc(-n4cccc4)s3)C2)c1C (centres undefined)	none (no result: NR3A LBD binder, FAS-TE inh)
CCN(CC)C(=O)COC(=O)c1cc(-c2ccc(OC)cc2)nc2ccccc12	none
CCOC(=O)CNC(=O)CSc1nc2ccccc2c(=O)n1-c1ccc(Cl)cc1	none (no result: NR3A LBD binder, FAS-TE inh)
COC(=O)[C@]12C[C@H](CC(=O)N3CCCC3)C(=O)N(Cc3ccc4c(c3)OCO4)C1=C[C@H](COCc1ccccc1)O[C@@H]2C	none (no result: NR3A LBD binder, FAS-TE inh)
COCCNC(=O)/C(C#N)=C/c1ccc(-c2ccc(OC)cc2[N+](=O)[O-])o1	none
O=C(CCc1ccc(Oc2cc([N+](=O)[O-])cc([N+](=O)[O-])c2)cc1)Nc1cccc(Cl)c1	NR3A LBD binder 11
Cc1cc2cc3c(=O)[nH]c(=O)cc-3n(CC(O)C(O)C(O)CO)c2cc1C (centres undefined)	none (no result: NR3A LBD binder)
CCCCCn1c(=O)c(C(=O)c2ccccc2)nc2ccccc21	none
c1ccc(Cn2ccc3ccc(-c4ccc5ccn(Cc6ccc(-c7ccccc7)cc6)c5c4)cc32)cc1	none (no result: NR3A LBD binder, FAS-TE inh)
COc1cc(Nc2ccccc2Cl)c([N+](=O)[O-])nc1[N+](=O)[O-]	NR3A LBD binder 11
COc1ccc(NC(=S)NC(NC(=O)c2ccccc2Cl)C(Cl)(Cl)Cl)c([N+](=O)[O-])c1 (centres undefined)	none
O=C(Nc1cccc([N+](=O)[O-])c1)c1cc2ccccc2cc1O	NR3A LBD binder 27
Fc1ccc(-c2ccc3c(n2)CCCN3Cc2ccccc2C(F)(F)F)cc1	none (no result: NR3A LBD binder, FAS-TE inh)
C#CCNC(=O)C[C@H]1C[C@@]2(C(=O)OC)C(=C[C@H](C3CCCC3)O[C@@H]2C)N(Cc2ccc(Cl)cc2Cl)C1=O	none (no result: NR3A LBD binder, FAS-TE inh)
Cc1ccc(-n2c(SCC(=O)Nc3ccccc3-c3ccccc3)nnc2-c2cnccn2)cc1	none (no result: NR3A LBD binder, FAS-TE inh)
O=C(Nc1ccccc1)Nc1cccc(C(F)(F)F)c1	NR3A LBD binder 27
O=C(Nc1cccc(F)c1)Nc1ccc2c(c1)CCC2	NR3A LBD binder 43
COc1ccc(C(=O)N(C)[C@H]2C[C@H]3c4[nH]c5cccc(-c6ccccc6)c5c4CCN3C[C@H]2[C@H](C)O)cc1	none (no result: NR3A LBD binder, FAS-TE inh)
Cc1[nH]c2ccccc2c1N=Nc1ccc(F)cc1	NR3A LBD binder 24.6
CC(/C=C1\SC(=S)N(CCC(=O)Nc2ccccc2O)C1=O)=C\c1ccccc1	NR3A LBD binder 20
COc1ccc(/C=N/NS(=O)(=O)c2ccccc2)cc1OS(=O)(=O)c1ccccc1	none
CCOC(=O)c1c(NC(=O)c2cc3n(n2)C(C(F)(F)F)CC(c2ccccc2)N3)sc(C)c1C (centres undefined)	NR3A LBD binder 18
O=C(Nc1ccc([N+](=O)[O-])cc1)Nc1ccc2[nH]c(=O)[nH]c2c1	NR3A LBD binder 24
C#CCOCCOCCOCCNc1nc(N2CCN(C(=O)Cn3cc(CCCN=C(N)N)nn3)CC2)nc(N2CCN(C(=O)[C@H](Cc3ccc(O)cc3)n3cc(CCO)nn3)CC2)n1	none (no result: NR3A LBD binder, KLK7 zymogen act, FAS-TE inh)
CN1CCN(S(=O)(=O)c2ccc(NC(=O)C(C)(C)C)cc2)CC1	NR3A LBD binder 11
O=C(CCN1C(=O)/C(=C/c2ccccc2)SC1=S)NCCc1ccc(O)cc1	NR3A LBD binder 17 (no result: ADAM10 inh, ADAM17 inh, KLK7 zymogen act)
O=C(Nc1ccc(-c2nc3cccnc3s2)cc1)c1ccco1	NR3A LBD binder 12
O=C(Nc1cccc(-c2csc(Nc3cccc(C(F)(F)F)c3)n2)c1)c1ccccc1	NR3A LBD binder 29
CN1C(=O)C(CC(=O)Nc2ccc(Cl)cc2)N(Cc2ccco2)C1=S (centres undefined)	none
O=C(CCCCCN1C(=O)CCC1=O)Nc1ccc(Br)cc1F	NR3A LBD binder 11
O=C(NCCc1ccccc1)OCc1cn(-c2c(F)cccc2F)nn1	none (no result: NR3A LBD binder, FAS-TE inh)
COc1ccc(-c2nnn3c2Cn2c4ccccc4c(=O)n2[C@@H](C)C3)cc1	none (no result: NR3A LBD binder, FAS-TE inh)
NNc1nc(-c2ccccc2)nc2sc3c(c12)CCCC3	none
O=C(/C=C/c1ccc(Br)o1)NC(c1ccccc1)c1ccccc1	NR3A LBD binder 20
O=C1CSc2ccc(C(=O)N3CCCC(C(=O)N4CCCN(Cc5ccccc5)CC4)C3)cc2N1 (centres undefined)	none (no result: NR3A LBD binder, FAS-TE inh)
CS(=O)(=O)Nc1ccc(C(=O)Nc2cccc([N+](=O)[O-])c2)cc1	NR3A LBD binder 21
Oc1ccc(C[C@H]2CN([C@@H](Cc3ccccc3)CN3CCCC3CN3C(=S)NC[C@@H]3Cc3ccccc3)C(=S)N2CC2CCCCC2)cc1 (some centres undefined)	none (no result: NR3A LBD binder)
COc1ccc(C(=O)Nc2nc(-c3ccc([N+](=O)[O-])cc3)c(-c3ccccc3)s2)cc1	none
O=C(CCCl)NC1CCCCN(Cc2ccc(OC(F)(F)F)cc2)C1=O (centres undefined)	none (no result: NR3A LBD binder, FAS-TE inh)
